Measured values published in the supplement of paper PMC8975748.
Counter-ions that a name gives are not always drawn.

System: Saccharomyces cerevisiae BY4741 SeMeCo community
Test: z-score of subpopulation abundance vs DMSO median, subpopulation auxotrophic for LM; higher = larger share of this subpopulation than in DMSO controls
Settings: 10 µM; 24 h; SM minimal medium; subpopulation (auxotrophy): LM
Procedure: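 Fluorescent four-plasmid SeMeCo (self-establishing metabolically cooperating S. cerevisiae BY4741 community; plasmids pH-mRuby2, pL-mWasabi, pU-eCFP, pM-TagRFP657) was grown 24 h in minimal SM medium with each Selleck FDA-approved drug at 10 µM in 384-well plates. Cells were fixed and imaged by high-content confocal microscopy. For each auxotrophic subpopulation (and the prototroph), a z-score gives the deviation from the DMSO vehicle-control population median.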

Point of comparison: `Nc1nc(N)nc(-c2cc(Cl)ccc2Cl)n1` [Irsogladine], “z-score of subpopulation abundance” value 0.16. Against it:
- CC(Cc1ccc(O)c(O)c1)C(C)Cc1ccc(O)c(O)c1 (stereo not given) [Nordihydroguaiaretic acid (NDGA)] — lower, 0.02
- CCCCOc1cc(C(=O)NCCN(CC)CC)c2ccccc2n1 [Dibucaine HCl] — lower, 0.03
- O=c1[nH]cc(F)c(=O)[nH]1 [Fluorouracil (5-Fluoracil, 5-FU)] — higher, 0.7
- CC(=O)O[C@H]1C[C@@H]2CC[C@@H]3[C@H](CC[C@@]4(C)[C@H]3C[C@H]([N+]3(C)CCCCC3)[C@@H]4OC(C)=O)[C@@]2(C)C[C@@H]1N1CCCCC1 [Vecuronium Bromide] — lower, -1.11
- CC1(C)S[C@@H]2[C@H](NC(=O)[C@H](N)c3ccc(O)cc3)C(=O)N2[C@H]1C(=O)O [Amoxicillin trihydrate] — lower, 0.15
- COc1ccc2cc(CCC(C)=O)ccc2c1 [Nabumetone] — lower, -1.42
- CC(C)C(=O)c1c(C(C)C)nn2ccccc12 [Ibudilast] — lower, -0.43
- CCCCCCCN(CC)CCCC(O)c1ccc(NS(C)(=O)=O)cc1 (stereo not given) [Ibutilide Fumarate] — lower, -0.88
- CN1CCN(CC(=O)N2c3ccccc3C(=O)Nc3cccnc32)CC1 [Pirenzepine dihydrochloride] — lower, -0.32
- Nc1c(CC(=O)O)cccc1C(=O)c1ccc(Br)cc1 [Bromfenac Sodium] — lower, -0.28
- CN[C@H]1C(=O)N[C@@H]2Cc3ccc(cc3)Oc3cc4cc(c3O[C@@H]3O[C@H](C(=O)O)[C@@H](O)[C@H](O)[C@H]3NC(=O)CCCCCCCCC(C)C)Oc3ccc(cc3Cl)[C@@H](O)[C@@H]3NC(=O)[C@H](NC(=O)[C@@H]4NC(=O)[C@@H](NC2=O)c2cc(cc(O)c2Cl)Oc2cc1ccc2O)c1ccc(O)c(c1)-c1c(O[C@H]2O[C@H](CO)[C@@H](O)[C@H](O)[C@@H]2O)cc(O)cc1[C@@H](C(=O)NCCCN(C)C)NC3=O [Dalbavancin] — lower, -1.16
- C[C@H]1COc2c(N3CCN(C)CC3)c(F)cc3c(=O)c(C(=O)O)cn1c23 [Levofloxacin hydrate] — higher, 1.34
- Clc1ccc(CCC(Cn2ccnc2)Sc2c(Cl)cccc2Cl)cc1 (stereo not given) [Butoconazole nitrate] — lower, -0.84
- Nc1ccc(S(=O)(=O)NC(=O)c2ccccc2)cc1 [Sulfabenzamide] — lower, -0.72
- C[C@]12CC[C@@H]3c4ccc(O)cc4CC[C@H]3[C@@H]1CC[C@@H]2OC(=O)CCC1CCCC1 [Estradiol Cypionate] — lower, -0.12
- O=C(O)c1ccccc1O [Salicylic acid] — lower, -0.74
- COC(=O)C1=C(C)NC(C)=C(C(=O)OC(C)(C)CN(C)CCC(c2ccccc2)c2ccccc2)C1c1cccc([N+](=O)[O-])c1 (stereo not given) [Lercanidipine] — higher, 0.9
- C[C@H]1COc2c(C3(N)CC3)c(F)cc3c(=O)c(C(=O)O)cn1c23 [Pazufloxacin mesylate] — lower, -0.18
- N[C@H]1CONC1=O [L-Cycloserine] — higher, 1.19
- CCN(CC)CCNC(=O)c1cc(S(C)(=O)=O)ccc1OC [Tiapride Hydrochloride] — higher, 0.55
- CN1CCCN=C1/C=C/c1cccs1 [Pyrantel Pamoate] — lower, -0.65
- CS(=O)(=O)c1ccc([C@@H](O)[C@@H](CO)NC(=O)C(Cl)Cl)cc1 [Thiamphenicol] — lower, -0.48
- CCN1CCC[C@H]1CNC(=O)c1cc(S(N)(=O)=O)ccc1OC [Levosulpiride] — lower, -0.65
- CN(C)CCCN1c2ccccc2CCc2ccc(Cl)cc21 [Clomipramine HCl] — lower, -0.41
- NCc1ccccc1CC(=O)N[C@@H]1C(=O)N2C(C(=O)O)=C(CSc3nnnn3CC(=O)O)CS[C@H]12 [Ceforanide] — higher, 1.65
- CC(C)NC(=N)NC(=N)Nc1ccc(Cl)cc1 [Proguanil] — lower, 0.02
- NC1CCN(c2nc3c(cc2F)c(=O)c(C(=O)O)cn3-c2ccc(F)cc2F)C1 (stereo not given) [Tosufloxacin p-Toluenesulfonate Hydrate] — lower, -0.53
- Cc1cc(NS(=O)(=O)c2ccc(N)cc2)no1 [Sulfamethoxazole] — lower, 0.08
- O=C([O-])CC(O)(CC(=O)[O-])C(=O)[O-].O=C([O-])CC(O)(CC(=O)[O-])C(=O)[O-].[Bi+3].[K+].[K+].[K+].[K+].[K+] [Bismuth Subcitrate Potassium] — lower, -1.07
- CC(C(=O)O)c1ccc2c(c1)[nH]c1ccc(Cl)cc12 (stereo not given) [Carprofen] — lower, -1.27
- CN1CCC(=C2c3ccccc3C=Cc3ccccc32)CC1 [Cyproheptadine hydrochloride] — lower, -0.35
- CC[C@H]1OC(=O)C[C@@H](O)[C@H](C)[C@@H](O[C@@H]2O[C@H](C)[C@@H](O[C@H]3C[C@@](C)(O)[C@@H](O)[C@H](C)O3)[C@H](N(C)C)[C@H]2O)[C@@H](CC=O)C[C@@H](C)C(=O)/C=C/C(C)=C/[C@@H]1CO[C@@H]1O[C@H](C)[C@@H](O)[C@@H](OC)[C@H]1OC [Tylosin] — higher, 1.45
- C=CCCCCCCCCC(=O)[O-].C=CCCCCCCCCC(=O)[O-].[Zn+2] [Zinc Undecylenate] — lower, -2.11
- COc1ccccc1OCC(O)CN1CCN(CC(=O)Nc2c(C)cccc2C)CC1 (stereo not given) [Ranolazine 2HCl] — lower, -0.74
- Cc1ccc(-c2cc(C(F)(F)F)nn2-c2ccc(S(N)(=O)=O)cc2)cc1 [Celecoxib] — lower, -0.61
- Nc1ccc(S(N)(=O)=O)cc1 [Sulfanilamide] — lower, -1.02
- CC[C@H]1OC(=O)[C@H](C)[C@@H](O[C@H]2C[C@@](C)(OC)[C@@H](O)[C@H](C)O2)[C@H](C)[C@@H](O[C@@H]2O[C@H](C)C[C@H](N(C)C)[C@H]2O)[C@](C)(O)C[C@@H](C)CN[C@H](C)[C@@H](O)[C@]1(C)O [Azathramycin] — lower, -0.14
- CCCN(CCC)CCc1cccc2c1CC(=O)N2 [Ropinirole HCl] — higher, 0.91
- C/C=C\c1ccc(O)c(OC)c1 [Isoeugenol] — higher, 0.87
